Results published in ChEMBL document CHEMBL3988442, “University of Dundee, Small-Polar-MMV Screening Library” (2021).
The whole screen tested about 48,000 compounds, of which about 13,000 (27%) showed an effect of 50% or more. This is one part of the list.

Test system: Wolbachia pipientis
Experiment: Anti-Wolbachia Cell-Based Screen
Type: functional
Set-up: scale not given: in the data most compounds retested in dose-response had high values
Conditions: 5 µM

| SMILES | Percent Effect [%] |
| --- | --- |
| CCOc1cccc2c1OCC(C(=O)NS(=O)(=O)Cc1ccccc1)=C2 | -3.971 |
| Cc1nnc(C(C)N2CCc3[nH]c4ccc(Cl)cc4c3C2)o1 (stereo not drawn) | 96.73 |
| CSC(CNS(=O)(=O)c1cnn(C)c1)c1cccc(Cl)c1 (stereo not drawn) | -0.2397 |
| COC(=O)CCNC(=O)c1cc(Br)c2c(c1)OCCO2 | -24.52 |
| CNc1nc(C(=O)N2CCC3(CCCN(C)C3=O)C2)cs1 (stereo not drawn) | -18.85 |
| CCN(Cc1cccc2c1OCO2)C(=O)Nc1ccccn1 | 122.5 |
| CS(=O)(=O)c1cccc(S(=O)(=O)NC(=O)c2cscn2)c1 | -9.351 |
| Cn1ccnc1CN1CCCC(CCc2ccc(F)c(F)c2)C1 (stereo not drawn) | 5.156 |
| CN1C(=O)CCc2cc(NC(=O)C3CC3)ccc21 | -10.85 |
| CN(CCN1CCCCCC1)C(=O)c1cc(CN2CCC(O)CC2)on1 | -8.784 |
| COc1cccc(CNC(=O)N2CCCC(Cn3cc(CN)nn3)C2)c1 (stereo not drawn) | -31.64 |
| CC(=O)Nc1ccc(CCC2(NC(=O)C3CC3)CCCCC2)cn1 | 53.79 |
| Cc1cc(C[C@@H]2CCC[C@H]2NCc2c[nH]nc2-c2ccccc2)on1.O=C(O)CC(O)(CC(=O)O)C(=O)O | 114 |
| CC(C)NC(=O)CNC(=O)C12CCC(=O)N1c1cc(Cl)ccc1S2 (stereo not drawn) | -9.931 |
| Cc1csc2nc3n(c(=O)c12)CCN(C(=O)c1ccncc1)CC3 | 0.2415 |
| CC(C)c1noc(C(C)N2CCN(CCc3ccncc3)CC2)n1 (stereo not drawn) | -3.07 |
| CN(Cc1ccco1)Cc1ccccc1CNC(=O)c1cnccn1 | 7.808 |
| COC(=O)c1ccc(CNC2CC(=O)N(Cc3cccc(F)c3)C2)cc1 (stereo not drawn) | 2.767 |
| CC(=O)N1CCCn2nc(CNc3cc(C)ncn3)cc2C1 | 18.58 |
| Brc1cc2c(cc1CN1CCC(N3CCCCC3)CC1)OCCO2 | -3.138 |
| CCOCC(=O)N1CCc2c(CN(C)C)nn(C(C)C)c2C1.O=C(O)C(F)(F)F | -22.21 |
| CC(C)[C@@H]1CN(c2ncc(F)cn2)C[C@H]1NS(=O)(=O)N(C)C | 83.11 |
| Cc1nnc(NCC(c2ccco2)N2CCCC2)c(C#N)c1C (stereo not drawn) | -0.3665 |
| Cc1ncc(S(C)(=O)=O)c(N2CCCN(Cc3ccccn3)CC2)n1 | 10.32 |
| N#CCCN(CC(=O)Nc1ccc(Br)cc1Cl)Cc1cccnc1 | -15.5 |
| CC(NC(=O)c1ccc(CS(C)(=O)=O)o1)c1ccc(F)c(F)c1 (stereo not drawn) | -18.18 |

| SMILES | Percent Effect [%] |
| --- | --- |
| CC(=O)N1CCC(c2nnc3ccc(C(=O)NC(C)C)cn23)C1 (stereo not drawn) | 15.69 |
| CSCc1nc(C(C)(C)NC(=O)OC(C)(C)C)no1 | 6.132 |
| O=C1[C@@H]2CN(Cc3cc4ccccc4o3)C[C@]2(C(=O)O)CN1CC1CC1 | -11.55 |
| CCC(NC(=O)c1ccc2[nH]ccc2c1)C(=O)N1CCOCC1 (stereo not drawn) | 6.827 |
| CC(=O)c1cccc(-c2c[nH]c(C)n2)c1 | -8.634 |
| CCOc1ccccc1CC(=O)N1C[C@@H](C(=O)O)[C@H](c2ccncc2)C1 | 102.2 |
| CC(=O)N(Cc1ncc(C)o1)C1CCN(Cc2ccccc2F)C1 (stereo not drawn) | 139.2 |
| CCn1ccnc1CN1CCCN(C(=O)c2ccc(C#N)cc2)CC1 | -7.951 |
| O=c1cc(N2CCCCC2)cnn1Cc1noc(C2CCCO2)n1 (stereo not drawn) | -0.8561 |
| CCCc1nc(CN2CCOC(CNc3cccnn3)C2)cs1 (stereo not drawn) | 6.887 |
| O=S(=O)(Cc1c(F)cccc1Cl)NCCCN1CCCCCC1 | 1.36 |
| CCc1ccc(C(=O)NC2CCCN(c3ccn(C)n3)C2=O)o1 (stereo not drawn) | -13.64 |
| Cc1cc(NC(=O)N(CCC#N)CCCN(C)C)ccc1F | -0.7911 |
| CCCN1CCC(CC(=O)N[C@H](C(=O)O)c2cccc(F)c2F)CC1 | -4.75 |
| Cc1cccc(-c2nc(C)nn2CN2CCN(c3ncccn3)CC2)c1 | -20.31 |
| N#Cc1cccnc1NCCNC(=O)N1CCCC(C(F)(F)F)C1 (stereo not drawn) | -23.68 |
| CCc1ccc(C(=O)N2CC[C@](C)(O)C(C)(C)C2)[nH]1 | -18.68 |
| Cc1ccc(F)cc1CC(=O)N1CC[C@@]2(O)CCNC[C@H]2C1 | -17.57 |
| Cc1cc(C[C@@H]2CCC[C@H]2NCc2cc(F)ccc2F)on1.O=C(O)CC(O)(CC(=O)O)C(=O)O | 83.79 |
| CN(C)C(=O)CN1C[C@@H]2CC[C@H](C1)N(C(=O)CCn1cncn1)C2 | -10.88 |
| Cc1cc(C2CCCN(Cc3ncc(C(C)C)o3)C2)n[nH]1 (stereo not drawn) | 8.603 |
| CN(C)CCN(C)c1cc(N2CCN(c3ccccn3)CC2)ncn1 | 127.7 |
| Cc1c[nH]c(CN(C)C(C(=O)O)c2c(F)cccc2Cl)n1 (stereo not drawn) | 11.8 |
| OC1(CN2CCCC2)CCCN(Cc2cnc(-c3ccco3)nc2)C1 (stereo not drawn) | -19.31 |
| N#Cc1ccccc1OCCN1CCn2c(nnc2C2CC2)C1 | -2.907 |
| O=C1CCCN1Cc1ncn2c1CN(S(=O)(=O)c1cccs1)CCC2 | -2.152 |

| SMILES | Percent Effect [%] |
| --- | --- |
| O=C(NCC1CC[C@@H]2[C@@H]1OCCN2Cc1cccs1)c1ccco1.O=C(O)C(F)(F)F (stereo partly drawn) | 0.6461 |
| Cc1ccsc1-c1nc(CN(C)Cc2noc(C(C)C)n2)c(C)o1 | 10.67 |
| COCCC(=O)N1CCCC1c1csc(Nc2ncccn2)n1 (stereo not drawn) | 107 |
| COCCc1noc(CN(C)c2nc(C)nc(C)c2C)n1 | 89.33 |
| Cc1ccc2nc(C)c(C)c(C(=O)N3CCN(c4nccs4)CC3)c2c1 | -13.27 |
| Cc1cnccc1-c1cnn(CCNC(=O)c2cccnc2)c1C1CC1.Cl | 156.9 |
| N[C@@H]1c2ccccc2C2(CCN(C(=O)c3ccccc3O)CC2)[C@H]1O | 0.509 |
| CC(=O)N1CC[C@H]2CC(=O)N(C3CCCCC3)CC[C@H]2C1 | -3.423 |
| CC1N(CC2CC2)C(=O)COC12CCN(C(=O)c1cccs1)CC2 (stereo not drawn) | 8.45 |
| CCCC1(NC(=O)C(c2ccc(F)cc2)N(C)C)CC1 (stereo not drawn) | 19.19 |
| Cn1ccc(CN2CCC(c3ccccc3)CC2)cc1=O | 1.288 |
| CN(C)S(=O)(=O)N1CCC(c2nnc(C(F)(F)F)o2)CC1 | 9.522 |
| Cc1cc(C)nc(NCc2nnc3n2CCCCC3)n1 | -1.015 |
| Cc1nc(C)n(CC2CCCN2CC(=O)Nc2cc(C)on2)n1 (stereo not drawn) | 98.7 |
| Cn1cc(CN2C[C@@H]3COC[C@]3(C(=O)N3CCCO3)C2)cn1 | -0.6058 |
| CCCN(CCOC)C(=O)c1cc(Cn2c(C)nc3ccccc32)[nH]n1 | 142.8 |
| CN1CCN(CCCN(C)S(=O)(=O)CC2CCCCC2)CC1 | -9.559 |
| CCc1nc(NC(=O)NCCc2scnc2C)nn1C | 3.208 |
| COc1ccccc1CN1CC[C@H]2C[C@H](C(=O)N3CCCC3)O[C@H]2C1.O=C(O)C(F)(F)F | -2.148 |
| CCN1CCN(C(=O)c2cnn(-c3ccccc3Cl)c2)CC1 | 0.9462 |
| COc1ccc(N2CCN(C(=O)OC(C)(C)C)C(C(=O)O)C2)cc1 (stereo not drawn) | 126.2 |
| c1ccn2c(SCC3CN=C(N4CCOCC4)S3)ncc2c1 (stereo not drawn) | 6.715 |
| Cn1ccc2ccnc(CC3CN(C(=O)C4CCC(F)(F)CC4)C3)c21 | -0.631 |
| CC(=O)N1CCN(c2ccccc2CNc2cc(F)cc(F)c2)CC1 | 2.493 |
| FC(F)(F)c1cc(NCCCn2cccn2)nc(-c2cccnc2)n1 | 19.81 |
| CSCC(=O)N1CCOC(c2nc(C)n[nH]2)C1 (stereo not drawn) | 81.74 |

| SMILES | Percent Effect [%] |
| --- | --- |
| c1ccc2c(c1)COC1(CCCCC1)N2 | 87.69 |
| O=S(=O)(C1CC1)N1CCC(Cn2cccn2)CC1 | 1.748 |
| O=C(O)C(F)(F)F.O=C([C@H]1C[C@@H]2CCN(c3cccc(F)c3)C[C@H]2O1)N1CCCC1 | 111.1 |
| CCSCCOC(=O)CCCc1ccc2c(c1)CC(=O)N2 | -3.889 |
| O=C(NCC1CC1)C1CN(Cc2ccncc2)Cc2ccnn2C1.O=C(O)C(F)(F)F.O=C(O)C(F)(F)F.O=C(O)C(F)(F)F (stereo not drawn) | 99.23 |
| O=C(NCc1ccccc1)C1CN(c2ccccn2)CCO1 (stereo not drawn) | 195.5 |
| CN(Cc1cccnc1)[C@@H]1CN(Cc2nccn2C)[C@@H]2CCCO[C@H]12.O=C(O)C(F)(F)F.O=C(O)C(F)(F)F.O=C(O)C(F)(F)F.O=C(O)C(F)(F)F | 107.5 |
| CC(C)OCC(=O)Nc1ccc(Oc2ccc3c(c2)OCO3)nc1 | 77.43 |
| Cc1nc(C2CCCN(C(=O)CCCn3cccn3)C2)no1 (stereo not drawn) | 10.77 |
| CCOC(C)C(=O)NS(=O)(=O)c1cccc2cc(C)cnc12 (stereo not drawn) | 6.301 |
| Cc1[nH]/c(=N\C(=O)c2csc(NC3CC3)n2)sc1C | 5.659 |
| O=C(CSCCN1CCOCC1)N1CCCCCC1 | 88.11 |
| CO[C@@H]1CC[C@@H](N(C)C(=O)COc2ccc(F)cc2)[C@H]1O | -1.969 |
| O=C(Cn1ccnc1)N1C[C@@H]2CC[C@H](Oc3ccccc3)[C@@H]2C1 | -14.9 |
| O=C(CN1CCS(=O)(=O)CC1)NC1CCCOc2ccccc21 (stereo not drawn) | 0.4653 |
| CC(C)OC(C)c1nnc(SCC(=O)O)n1-c1ccc(F)cc1F (stereo not drawn) | 15.24 |
| CC(C)c1nc(C2CCCN(C(=O)CCc3cscn3)C2)no1 (stereo not drawn) | 114.7 |
| CN(C(=O)c1ccccc1Cl)C1CCN(c2ccccn2)CC1 | 11.04 |
| COc1cccc(OCC2CCCN(C3CCN(C(C)=O)CC3)C2)c1 (stereo not drawn) | -9.945 |
| Cc1cnn(C2CCCN(C(=O)CCc3cnn(C)c3)C2)c1 (stereo not drawn) | 94.12 |
| Cc1nccn1C1CCCN(C(=O)c2ccc3c(c2)nnn3C)C1 (stereo not drawn) | -0.6055 |
| CCCn1nc2c(cc1=O)CN(Cc1nnc(C3CC3)o1)CC2 | 20.46 |
| OCc1cn(CC2CCN(C3CCSC3)CC2)nn1 (stereo not drawn) | -25.36 |
| Cn1cc(C2(C)CN(Cc3ccc(Cl)c(F)c3)CCO2)cn1 (stereo not drawn) | -1.471 |
| COCC(=O)N1CCCC1c1ccnc(Nc2cnccn2)n1 (stereo not drawn) | -7.486 |
